Compound activity deposited in PubChem BioAssay by National Center for Advancing Translational Sciences (NCATS).
Pf Dd2 growth: blocks in vitro growth of P. falciparum Dd2; P. falciparum Dd2 growth, SYBR Green, 72 h; Potency, µM (top dose mostly 28.9 µM), for the others: at the highest dose activity, negative = inhibition, usual class: inhibitors; 120,000 tested, 4.3% active; active = well fitted inhibition curve with a large enough effect;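 also: plate controls were DMSO vehicle for no effect and reference drug for full effect; nearly all actives have a fitted effect of over 65% in size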
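Readout: SYBR Green fluorescence, 485 nm excitation, 535 nm emission, after ~16 h lysis at 37C. Before that, Dd2-infected red cells (2.5% hematocrit) grew 72 h with compound, 29 uM top final concentration.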
Numbers without * were called inactive; i = inactive; [ ] = another dose, or the depositor's remark. This is one part of a sample in which hits are shown more often than they occur. Potency is read from the fitted curve at half-maximal effect.

SMILES	Pf Dd2 growth
CCOC(=O)Cn1c(=O)n(-c2ccccc2OC)c2nc(-c3ccccc3F)nc(C(N)=O)c21	-30%
COc1ccc(-c2cc3ccc(O)c(CN4CCN(C)CC4)c3oc2=O)cc1OC	11µM*
COCCn1cnnc1C(C)Nc1nc(C(C)C)nc2c1cnn2C (configuration not stated)	1%
COc1ccc(C(=O)N2C[C@@H](CO)[C@H](c3nc(C)no3)C2)cc1F	-4%
CN1c2cc(C(=O)Nc3ccc(C(F)(F)F)cc3)ccc2C(=O)N2CCCCCC21 (configuration not stated)	11µM*
COc1cc2c(C(=O)N3CCN(c4ccc(C)cc4)C(C)C3)cn(CC(C)C)c(=O)c2cc1OC (configuration not stated)	8.9µM*
CC1(C)C(=O)N(Cc2ccccc2)[C@H]2CN(CC3CCOC3)C[C@H]2[S+]1(=O)[O-] (some centres not stated)	11%[44.1 µM]
CC(C)(C)CC(=O)Nc1nc2c(s1)C[C@@H]1[C@](C)(CO)[C@H](O)CC[C@@]1(C)[C@@H]2CC(=O)NCc1ccccc1	i
CN1C(=O)C(CC(=O)NC2CCC(O)CC2)(Cc2ccccc2)c2ccccc21 (configuration not stated)	9%
CC(=O)Nc1ccc(CNC2(Cc3cc(CN4CCN(c5ccccc5)CC4)on3)COC2)cc1	26%
CNC(=O)c1noc([C@@H]2CC(F)(F)CN2Cc2cc(C)nn2C)n1	i
Cc1ccc(NC(=O)Cn2c(=O)n(Cc3ccc(C(=O)NCc4ccc5c(c4)OCO5)cc3)c(=O)c3ccccc32)cc1	8.9µM*
Cc1noc(-c2cn(C3CCN(C(=O)c4cccc(Cl)c4)CC3)nn2)n1	-25%
CC(C)c1ccc2c(c1)NC(c1ccncc1)=NC(c1cccs1)=N2	1%
O=C(c1ccc2c(Cl)c3c(nc2c1)CCCC3)N1CCN(c2ccccc2F)CC1	24%
O=C([C@@H]1C[C@H](F)CN1C(=O)c1ccccc1C(F)(F)F)N1CCOCC1	-11%
CC1=NS(=O)(=O)N(C)C=C1C(=O)OCc1nc(-c2ccc3c(c2)OCO3)no1	30%
COc1ccc(OC)c(NC(=O)CC2CCCCN(C)C2=O)c1 (configuration not stated)	-1%
Cc1ccccc1N1Cc2c(NCC3CCCCCC3)ncnc2N(C)CC1=O	i
CCCc1ccc(C(=O)N2CCC3(CCCN(C)C3=O)C2)cc1 (configuration not stated)	-4%
Cc1ccc(NC(=O)CN2C(=O)NC3(CCC(C)CC3)C2=O)cc1Cl (configuration not stated)	-5%
COc1ccc(C(=O)N2CCN(C(=O)COc3ccc(C)cc3)CC2)cc1OC	24%
CCN1C(=O)CCC2(C(=O)N3CCN(Cc4ccc5c(c4)OCO5)CC3)CCCC=C12 (configuration not stated)	i
CCn1cc(S(=O)(=O)c2ccccc2)c(=O)c2cc(C)ccc21	-21%
COc1ccc(NC(=O)c2cnc3c(c2)N(C(=O)Cc2ccc(C(C)C)cc2)CCC3)cc1OC	-16%
SMILES	Pf Dd2 growth
Cc1nc(CN2Cc3nc(-c4cnn(Cc5ccccc5)c4)ccc3OCC2=O)cs1	10µM*
CC(=O)N1CCC(CC(=O)N2CCN(c3cc(-c4ccccc4)[nH]n3)CC2)CC1	12%
CC(C)C(=O)N1CCN(c2nc3c(s2)CC(C(=O)NCc2ccco2)CC3)CC1 (configuration not stated)	13µM*
O=C1Nc2ccccc2CC12CCN2Cc1ccccc1 (configuration not stated)	i
O=C(C1CC1)N1CCN2C(=O)NC[C@H]2C1	24%[76.6 µM]
CCc1ccc(NC(=O)C2CCCN(S(=O)(=O)c3cccc4cccnc34)C2)cc1 (configuration not stated)	14µM*
NCCn1cc(C(=O)N2CCC(c3n[nH]c(=O)n3-c3ccccc3)CC2)nn1	-18%
Cc1cc(C)n(-c2nnc(Nc3ccc(C)c(C)c3)c3ccccc23)n1	-22%
O=C([C@@H]1C[C@H](Oc2cccnc2)CN1C(=O)C1CC=CC1)N1CCOCC1	-7%
COCC(=O)N1CCC2(CC1)OC(=O)N(Cc1cccc(OC)c1)C2(C)c1cccnc1 (configuration not stated)	-10%[44.1 µM]
O=C(Nc1ccc2c(N3CCOCC3)ncnc2c1)c1ccc(F)c(Cl)c1	2.5µM*
Cc1ccc2[nH]c(=O)c3cc(C(=O)NCCCN4CCC(C)CC4)sc3c2c1	8.9µM*
C=Cc1ccc(Cn2c(C)c(CNCc3ccccc3C)c(C(=O)O)c2C)cc1	2%
COc1cccc(CNC(=O)Cn2c(=O)oc3cc(S(=O)(=O)N4CCC(C)CC4)ccc32)c1	-5%
O=C(N[C@H]1CCOC[C@H]1C1CCOCC1)c1ccc2c(c1)ncn2CCO	-21%
CCn1cc(S(=O)(=O)N2CCC(N3C(=O)C(OC)C34CCOCC4)CC2)cn1 (configuration not stated)	11%
O=C(Cn1ccn2nc(-c3ccccc3)c(CO)c2c1=O)N1CCCc2ccccc21	-5%
COCCC(=O)N[C@@H]1CN(Cc2cccnc2)C[C@H]1CN(C)C	i
OCC1(CCCc2ccccc2)CCN(Cc2ccc(-n3cccn3)cc2)CC1	4.5µM*
COc1ccc(CN2C(=O)[C@@H]3C[C@@H](CN3C(C)C)Oc3ccccc32)cc1	26%[44.1 µM]
CC(=O)Nc1cccc(-c2nc(-c3c(C)noc3C)cc3cc(C)oc23)c1	-6%[44.1 µM]
CCOC(=O)c1[nH]c(C)c(CCC(=O)NCc2ccc(OC)cc2)c1C	-6%
CCOc1ccc(NC(=O)N2CCC(c3ccc(C)cc3)C2)cc1 (configuration not stated)	i
COCCCN1C(=O)c2[nH]nc(-c3cc(C)ccc3O)c2C1c1ccc(F)cc1 (configuration not stated)	-29%
CN(C)[S+](=O)([O-])c1ccc2c(c1)OCCN(Cc1ccc(Cl)cn1)C2	-7%[44.1 µM]
SMILES	Pf Dd2 growth
Cc1ccc(C(=O)N2CCC(OC3CCN(Cc4ccccc4)CC3)CC2)cc1	8.9µM*
O=C(c1ccc2c(c1)N(Cc1ccc(F)cc1)C(=O)c1ccccc1S2=O)N1CCOCC1 (configuration not stated)	-15%
COc1cccc(CN[C@@H]2CCC[C@@H](C(=O)NC3CC3)CC(=O)N(C)C2)c1	-3%[44.1 µM]
CC(C)=CCN1CCC2(CCC(CNc3ncncn3)O2)CC1 (configuration not stated)	-26%
COc1ccc(/C=C/c2nc(C#N)c(N3CCCCCC3)o2)cc1OC	-15%
O=C1NCCCCCCN(C(=O)c2ccoc2)[C@H]2CCCC[C@@H]12	-23%
COc1ccccc1OCCCn1c(C2CC(=O)N(c3ccccc3Cl)C2)nc2ccccc21 (configuration not stated)	-26%
COc1ccc(N2C(=O)C3(CCCCC3)C2C(=O)NCCN2CCc3ccccc3C2)cc1 (configuration not stated)	8.9µM*
Cc1nn(-c2ccccc2)c(Oc2ccccc2F)c1CCC(=O)NCC(C)C	-27%
CCOC(=O)C1=C(CN2CCN(c3cccc(Cl)c3)CC2)NC(=O)NC1c1ccc(Cl)cc1 (configuration not stated)	i
CCC[C@@H]1CN(C(=O)c2ccc(OC)o2)C[C@H]1C(=O)O	-5%
COc1ccc([C@H]2CN(C(=O)c3nc(N)nc4c3CCCC4)C[C@@H]2N)cc1	-7%
COc1cccc(NC(=O)c2c(C)nn(-c3cccc(C)c3)c2-n2cccc2)c1	-20%
CCCN1CCC(NC(=O)c2cc(COc3ccccc3)[nH]n2)CC1	2%
CCOC(=O)c1c(NC(=O)COc2ccccc2F)sc2c1CCCC2	-12%
